Measurements taken from PubChem BioAssay (NCATS).
Results filed as inconclusive are left out. The source made the active and inactive calls. Calls follow the shape of the dose curve; as a rule, active = well fitted cell-killing curve with a large enough effect; inconclusive = small, poorly fitted or top-dose-only effect; inactive = no such curve, though single readings can be large or run the other way.

test: qHTS of pediatric cancer cell lines to identify multiple opportunities for drug repurposing: Primary screen for Rh41 cells (AID 1347108); conditions: Rh41 rhabdomyosarcoma viability, CellTiter-Glo luminescence, 48 h; series mostly up to 46 µM; activity change, negative = cytotoxic: at the top concentration;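 also: luminescence drop marks cytotoxic hits; nearly all actives have a fitted effect of over 70% in size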
Summary of the method: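 500-1,000 cells/well; 5 h pre-incubation 37 °C/5% CO2; compound pinned; 48 h; CellTiter-Glo, 15 min RT; luminescence. MIPE 11-pt from 0.78 nM, NPC 8-pt from 0.59 nM final. Bortezomib 2.3 µM final as positive control.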

Compound	activity change, negative = cytotoxic
CCN(CC)C(=O)Nc1ccc(OCC(O)CNC(C)(C)C)c(C(C)=O)c1 (centres undefined)	25.7% (inactive)
CC(C)(O)c1ccccc1CC[C@@H](SCC1(CC(=O)O)CC1)c1cccc(/C=C/c2ccc3ccc(Cl)cc3n2)c1	27.6% (inactive)
Cc1cc2c(cc1S(N)(=O)=O)S(=O)(=O)CCC2	22.7% (inactive)
NC(N)=NCCC[C@H](N)C(=O)O	10.4% [at 4.84 µM] (inactive)
CC(C)(C)C(=O)C(Oc1ccc(Cl)cc1)n1ccnc1 (centres undefined)	-0.102% (inactive)
O=C(O)c1ccccc1-c1ccc(C(F)(F)F)cc1	22.5% (inactive)
CC(=O)Oc1c(C)c(C)c2c(c1C)CC[C@@](C)(CCC[C@H](C)CCC[C@H](C)CCCC(C)C)O2	14.1% (inactive)
Cc1c(Cl)cccc1Nc1ccccc1C(=O)O	8.75% (inactive)
CCOc1ccc2ccccc2c1C(=O)N[C@@H]1C(=O)N2[C@@H]1SC(C)(C)[C@@H]2C(=O)O	30.3% (inactive)
CCCCCCCCCCCCCCCC(=O)NCCO	20.7% (inactive)
Cc1ccc(C(C)C)cc2c(C)ccc1-2	31.7% (inactive)
O=C1O[C@H](CO)[C@@H](O)[C@H](O)[C@H]1O	14.1% (inactive)
CC(=O)Oc1ccc(C2(c3ccc(OC(C)=O)cc3)C(=O)Nc3ccccc32)cc1	-5.22% (inactive)
COc1ccc2cc1Oc1cc3c(cc1OC)CC[N+](C)(C)[C@H]3Cc1ccc(cc1)Oc1c(OC)c(OC)cc3c1[C@@H](C2)[N+](C)(C)CC3	25.8% (inactive)
CC1=C(CC(=O)O)c2cc(F)ccc2/C1=C\c1ccc(S(C)(=O)=O)cc1	-2.76% (inactive)
C#CCN(C)Cc1ccccc1	28.1% (inactive)
Cc1ncc([N+](=O)[O-])n1CC(O)CCl (centres undefined)	11.2% (inactive)
C[C@@H](O)[C@H](N)C(=O)O	10.6% [at 16.1 µM] (inactive)
Nc1nc2c(ncn2CCC(CO)CO)c(=O)[nH]1	14.8% (inactive)
CCOc1nc2cccc(C(=O)O)c2n1Cc1ccc(-c2ccccc2-c2nn[nH]n2)cc1	5.17% (inactive)

Compound	activity change, negative = cytotoxic
CC1(C)OC(=O)NC1=O	20.8% (inactive)
CCCOC(=O)c1ccccc1	23.9% (inactive)
COc1cc(C)c(Cc2cnc(N)nc2N)cc1OC	13.6% (inactive)
CC(=O)CCC(=O)O	31.3% (inactive)
[O-][n+]1cccc(CO)c1	24.1% (inactive)
Oc1cn2c(n1)Nc1ccc(Cl)c(Cl)c1C2	24.1% [at 16.1 µM] (inactive)
C[C@@H]1CN(c2c(F)c(F)c3c(=O)c(C(=O)O)cn(C4CC4)c3c2F)C[C@H](C)N1	21.8% [at 16.1 µM] (inactive)
CC1=C(CC(=O)O)c2cc(F)ccc2/C1=C\c1ccc(S(C)=O)cc1 (centres undefined)	8.83% (inactive)
NC1CCN(c2cccc(Cl)n2)CC1	15.6% (inactive)
COc1ccc2c(c1)C(=O)N(CCc1ccc(S(=O)(=O)NC(=O)NC3CCCCC3)cc1)C(=O)C2(C)C	-16% (inactive)
Oc1cccc(O)c1	27.9% (inactive)
CC(COc1ccccc1)NC(C)C(O)c1ccc(O)cc1 (centres undefined)	18.5% (inactive)
CC1(C)S[C@@H]2[C@H](NC(=O)Cc3ccccc3)C(=O)N2[C@H]1C(=O)O (tested in a mixture with another compound)	16.3% (inactive)
CCC(=O)Nc1ccc(O)cc1	7.26% (inactive)
CC[C@@]1(c2ccccc2)NC(=O)N(C)C1=O	20.6% (inactive)
Cn1c(=O)c2c(ncn2CC2OCCO2)n(C)c1=O	28.7% (inactive)
C[C@@H]1CCN(C(=O)[C@H](CCCN=C(N)N)NS(=O)(=O)c2cccc3c2NC[C@H](C)C3)[C@@H](C(=O)O)C1	11.8% (inactive)
Cc1ncc(COP(=O)(O)O)c(C=O)c1O	21.5% (inactive)
C[C@@H]1CC[C@@]2(OC1)O[C@H]1C[C@H]3[C@@H]4CC[C@H]5C[C@@H](O)CC[C@]5(C)[C@H]4CC(=O)[C@]3(C)[C@H]1[C@@H]2C	21.2% [at 4.84 µM] (inactive)
